Measured values as given in PubChem BioAssay (NCATS).
A number with no mark means an inactive call. Records with an inconclusive call do not appear. A call without a number means that no potency is given here. Calls of active or inactive are those of the source. Unless noted, calls come from the whole dose curve; as a rule, active = well fitted curve in the direction sought with a large enough effect; inconclusive = small, poorly fitted or top-dose-only effect, or another doubt; inactive = no such curve, though single readings can be large; an effect the other way counts as inactive or inconclusive.

Assays:
[1] = NS1 protein of Zika virus - qHTS assay to identify small molecule inhibitors in human HEK 293 cells (AID 1347053); note: nearly all actives have a fitted effect of over 55% in size
Method in brief: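 TR-FRET signal from two anti-ZIKV NS1 antibodies quantified NS1 in HEK 293 cells 24 h after MR766 infection at MOI = 0.5; compounds were added 1 h before virus. Uninfected cells and infected cells defined the NS1 normalization range.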

[2] = molecular target: T1, Tyrosine-protein phosphatase non-receptor type substrate 1 (Homo sapiens) + Leukocyte surface antigen CD47 (Homo sapiens) (UniProt P78324+Q08722); experiment: CD47-SIRPalpha protein protein interaction - LANCE assay qHTS validation (AID 1347057; active = well fitted curve in the direction sought with a large enough effect in the signal ratio, with a control signal flat, not every such curve was filed as active; the % refers to the signal ratio)
T1 sequence (P78324 whole entry, looked up, the tested form may be a part): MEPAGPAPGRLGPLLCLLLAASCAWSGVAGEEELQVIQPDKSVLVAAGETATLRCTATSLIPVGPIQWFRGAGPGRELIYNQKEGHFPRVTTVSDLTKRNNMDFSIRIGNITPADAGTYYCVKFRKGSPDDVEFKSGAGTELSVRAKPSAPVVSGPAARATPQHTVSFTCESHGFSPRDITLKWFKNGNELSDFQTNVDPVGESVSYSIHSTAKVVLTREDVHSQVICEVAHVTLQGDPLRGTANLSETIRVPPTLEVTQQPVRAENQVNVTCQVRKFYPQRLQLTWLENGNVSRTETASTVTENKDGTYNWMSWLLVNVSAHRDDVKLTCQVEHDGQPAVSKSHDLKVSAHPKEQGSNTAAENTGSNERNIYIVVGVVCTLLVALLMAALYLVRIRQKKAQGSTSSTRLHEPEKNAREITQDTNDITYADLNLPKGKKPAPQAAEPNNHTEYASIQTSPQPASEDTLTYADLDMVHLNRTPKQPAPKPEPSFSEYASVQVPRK
T1 sequence (Q08722 whole entry, looked up, the tested form may be a part): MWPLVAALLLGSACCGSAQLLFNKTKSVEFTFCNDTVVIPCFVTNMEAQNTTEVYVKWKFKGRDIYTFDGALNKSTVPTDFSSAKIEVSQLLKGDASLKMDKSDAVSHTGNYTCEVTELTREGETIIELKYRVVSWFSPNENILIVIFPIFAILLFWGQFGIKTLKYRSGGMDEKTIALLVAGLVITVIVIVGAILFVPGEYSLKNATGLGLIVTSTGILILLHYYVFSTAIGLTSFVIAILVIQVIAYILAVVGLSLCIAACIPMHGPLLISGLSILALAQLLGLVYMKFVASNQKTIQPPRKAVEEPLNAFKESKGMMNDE
Method in brief: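 Inhibition of soluble CD47/SIRPalpha ectodomain association by titrated compounds, measured as 665/615 nm time-resolved FRET ratio after sequential 30 min room-temperature incubations.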

[3] = molecular target: T1, Tyrosine-protein phosphatase non-receptor type substrate 1 (Homo sapiens) + Leukocyte surface antigen CD47 (Homo sapiens); experiment: CD47-SIRPalpha protein protein interaction - HTRF assay qHTS validation (AID 1347058; active = well fitted curve in the direction sought with a large enough effect in the signal ratio, not every such curve was filed as active; the % refers to the signal ratio)
Method in brief: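 Soluble extracellular domains (6His-CD47, Avi-tag-biotinylated SIRPalpha) in PBS pH 7.4 with 0.05% IGEPAL CA-630. Compounds were preincubated 30 min at RT with CD47 and anti-His-Eu, then SIRPalpha and SAV-XL665 were added. TR-FRET 665/615 ratio.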

[4] = molecular target: T1, Tyrosine-protein phosphatase non-receptor type substrate 1 (Homo sapiens) + Leukocyte surface antigen CD47 (Homo sapiens); experiment: CD47-SIRPalpha protein protein interaction - Alpha assay qHTS validation (AID 1347059);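 note: bead proximity luminescence from CD47 binding SIRPalpha after compound preincubation with SIRPalpha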; note: potency is the fitted concentration of half-maximal effect
Method in brief: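 AlphaScreen signal between CD47-His (12.5 nM) and biotin-SIRPalpha (25 nM) soluble extracellular domains, bead-captured via Ni-NTA and streptavidin. Compounds, in 7-point titrations, met SIRPalpha 30 min before CD47; PBS pH 7.4 with 0.05% IGEPAL.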

[5] = molecular target: Parathyroid hormone/parathyroid hormone-related peptide receptor (Homo sapiens) (UniProt Q03431); experiment: qHTS for PTHR1 Agonists: Optimization Screen against the NCGC LOPAC library (AID 1347079);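 note: GloSensor cAMP luminescence in HEK-293 GP2 cells expressing human PTHR1 with IBMX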
Parathyroid hormone/parathyroid hormone-related peptide receptor (Homo sapiens), sequence (Q03431 whole entry, looked up): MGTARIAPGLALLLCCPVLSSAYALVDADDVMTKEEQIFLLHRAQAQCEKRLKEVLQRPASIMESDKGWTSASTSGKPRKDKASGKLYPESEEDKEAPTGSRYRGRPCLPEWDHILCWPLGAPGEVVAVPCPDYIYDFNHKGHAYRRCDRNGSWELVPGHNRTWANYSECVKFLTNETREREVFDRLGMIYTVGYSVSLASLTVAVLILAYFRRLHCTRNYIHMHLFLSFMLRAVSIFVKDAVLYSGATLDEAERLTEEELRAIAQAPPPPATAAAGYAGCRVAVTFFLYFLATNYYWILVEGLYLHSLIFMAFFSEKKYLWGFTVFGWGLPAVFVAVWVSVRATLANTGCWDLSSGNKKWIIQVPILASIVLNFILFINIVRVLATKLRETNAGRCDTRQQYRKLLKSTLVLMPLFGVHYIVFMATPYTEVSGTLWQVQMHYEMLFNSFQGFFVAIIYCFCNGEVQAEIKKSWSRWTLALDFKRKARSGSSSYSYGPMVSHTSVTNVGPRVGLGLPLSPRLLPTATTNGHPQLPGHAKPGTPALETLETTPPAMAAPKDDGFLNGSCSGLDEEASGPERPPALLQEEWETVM
Method in brief: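 HEK-293 GP2 cells, PTHR1 + GloSensor cAMP; 3000 cells/well, o/n. Luciferin + IBMX 0.5mM each (stock), 1 hr 37C. Cpd titration, 1 hr 37C. Lum after 15 min RT. Ctrl M-PTH(1-15) top 10uM.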

[6] = molecular target: N-terminal Xaa-Pro-Lys N-methyltransferase 1 (Homo sapiens) (UniProt Q9BV86); experiment: qHTS Assay for Inhibitors of N-terminal methyltransferase 1 (NTMT1): LOPAC validation of the NTMT1 SAHH-coupled ThioGlo3 Assay (AID 1347143);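 note: SAH from peptide methylation measured as thiol fluorescence via SAHH coupling and ThioGlo3; nearly all actives have a fitted effect of over 70% in size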; note: potency is the fitted concentration of half-maximal effect
N-terminal Xaa-Pro-Lys N-methyltransferase 1 (Homo sapiens), sequence (Q9BV86 whole entry, looked up): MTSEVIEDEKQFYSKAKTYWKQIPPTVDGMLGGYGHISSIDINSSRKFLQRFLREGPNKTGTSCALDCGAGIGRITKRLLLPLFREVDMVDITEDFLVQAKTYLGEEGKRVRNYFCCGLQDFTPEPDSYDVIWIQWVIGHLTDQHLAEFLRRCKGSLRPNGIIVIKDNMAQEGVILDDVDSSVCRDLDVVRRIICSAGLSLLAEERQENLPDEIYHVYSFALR
Method in brief: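 NTMT1 125nM + cpds (various conc.), 1 min RT; add SAM 100uM/SAHH 10uM/ThioGlo3 15uM (addition mix). SAHH-coupled thiol detection, Ex340/Em450, t0 and 30 min RT; signal normalized to background. LOPAC 1280-cpd pilot.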

[7] = system: Zika virus NS2B-NS3 protease (unlinked); experiment: Optimization of GU AMC qHTS for Zika virus inhibitors: Unlinked NS2B-NS3 protease assay (AID 1347151); note: nearly all actives have a fitted effect of over 80% in size; note: potency is the fitted concentration of half-maximal effect
Method in brief: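 Fluorescence read-out (340 nm ex / 450 nm em) of AMC peptide cleavage, taken immediately and after 15 min at room temperature (~20% conversion). Enzyme was the unlinked NS2B–NS3 complex at 25 nM in Tris pH 8.0 buffer.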

[8] = system: Zika virus NS2B-NS3 protease; experiment: Primary screen GU AMC qHTS for Zika virus inhibitors (AID 1347154); note: nearly all actives have a fitted effect of over 70% in size; note: potency is the fitted concentration of half-maximal effect
Method in brief: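 Fluorogenic AMC-substrate cleavage by noncovalent NS2B-NS3 protease complex (25 nM, pH 8.0 Tris buffer with Tween 20) followed for 15 minutes at room temperature (~20% conversion). Percent inhibition from ex340/em450 signal change, fitted by 4-parameter Hill equation.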

[9] = molecular target: Lysine-specific demethylase 5B (Homo sapiens) (UniProt Q9UGL1); experiment: Optimization screen for KDM5B Histone Demethylases FDH coupled qHTS against the LOPAC library (AID 1347166); conditions: KDM5B demethylation, FDH-coupled NADH fluorescence (FDH is formaldehyde dehydrogenase); at 57.5 µM (top of the series)
Lysine-specific demethylase 5B (Homo sapiens), sequence (Q9UGL1 whole entry, looked up): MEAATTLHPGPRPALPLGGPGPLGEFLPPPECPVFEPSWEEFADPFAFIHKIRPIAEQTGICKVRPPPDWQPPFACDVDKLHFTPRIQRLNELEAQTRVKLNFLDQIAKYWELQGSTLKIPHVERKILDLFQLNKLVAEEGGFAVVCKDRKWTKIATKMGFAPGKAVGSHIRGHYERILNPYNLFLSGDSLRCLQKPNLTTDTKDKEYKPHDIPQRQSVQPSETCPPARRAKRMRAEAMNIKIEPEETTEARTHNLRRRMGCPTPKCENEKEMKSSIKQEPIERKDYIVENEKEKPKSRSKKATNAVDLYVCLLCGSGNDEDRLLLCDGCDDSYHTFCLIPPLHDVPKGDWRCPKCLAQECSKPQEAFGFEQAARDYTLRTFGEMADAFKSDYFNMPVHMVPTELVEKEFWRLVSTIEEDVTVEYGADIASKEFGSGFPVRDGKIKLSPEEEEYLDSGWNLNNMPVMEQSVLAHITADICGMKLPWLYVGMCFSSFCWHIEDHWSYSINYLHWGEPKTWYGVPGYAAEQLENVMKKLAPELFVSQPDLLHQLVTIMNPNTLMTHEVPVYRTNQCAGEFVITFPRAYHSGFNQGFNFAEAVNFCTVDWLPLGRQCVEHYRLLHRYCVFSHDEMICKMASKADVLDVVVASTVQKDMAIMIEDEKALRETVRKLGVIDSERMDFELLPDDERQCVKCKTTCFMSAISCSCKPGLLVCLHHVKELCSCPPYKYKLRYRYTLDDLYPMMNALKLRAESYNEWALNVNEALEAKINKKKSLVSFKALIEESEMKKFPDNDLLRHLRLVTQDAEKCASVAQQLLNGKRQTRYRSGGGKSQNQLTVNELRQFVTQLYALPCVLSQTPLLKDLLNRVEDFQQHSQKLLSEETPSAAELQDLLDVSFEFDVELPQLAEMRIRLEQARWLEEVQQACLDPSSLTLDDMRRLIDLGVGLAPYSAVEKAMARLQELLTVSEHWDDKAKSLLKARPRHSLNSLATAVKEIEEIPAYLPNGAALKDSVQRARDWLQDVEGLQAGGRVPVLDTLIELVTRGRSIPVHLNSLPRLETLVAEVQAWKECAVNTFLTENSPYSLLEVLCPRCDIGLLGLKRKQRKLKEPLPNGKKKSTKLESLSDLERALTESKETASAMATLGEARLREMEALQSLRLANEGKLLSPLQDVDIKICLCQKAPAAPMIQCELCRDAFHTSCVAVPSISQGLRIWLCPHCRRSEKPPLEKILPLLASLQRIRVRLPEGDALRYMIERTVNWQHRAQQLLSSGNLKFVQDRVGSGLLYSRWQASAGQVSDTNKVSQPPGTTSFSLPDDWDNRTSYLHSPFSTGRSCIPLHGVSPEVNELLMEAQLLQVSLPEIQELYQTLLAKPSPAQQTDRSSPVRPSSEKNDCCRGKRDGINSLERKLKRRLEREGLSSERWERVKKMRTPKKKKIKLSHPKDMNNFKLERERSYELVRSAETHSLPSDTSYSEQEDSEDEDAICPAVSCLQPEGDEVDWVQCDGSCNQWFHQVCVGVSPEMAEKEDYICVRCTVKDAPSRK
Method in brief: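 KDM5BDeltaAP (200nM final) in 50mM HEPES pH 7.5, 0.01% Tween-20 was preincubated with compound for 10 min at room temperature. A substrate mix of 12.5uM H3K4Me3, 25uM a-ketoglutarate, ascorbate, Fe2+, NAD+ and formaldehyde dehydrogenase was then added. NADH fluorescence (340/450 nm) was read initially and after 30 min.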

[10] = system: Zika virus NS2B-NS3 protease (linked); experiment: 384 well plate NINDS AMC confirmatory qHTS for Zika virus inhibitors (AID 1347163); note: potency is the fitted concentration of half-maximal effect; nearly all actives have a fitted effect of over 50% in size
Method in brief: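 Fluorescence at 355/460 nm was read after 25 minutes of cleavage of 30 microM Ac-VKTGKR-AMC at room temperature, in the dark. Before substrate addition, compounds (up to 1 mM final) sat ~15 minutes with 5, 30 or 60 nM linked protease. Signals were normalized to no-enzyme and no-inhibitor wells.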

[11] = system: Zika virus NS2B-NS3 protease (linked construct); experiment: 384 well plate NINDS Rhodamine confirmatory qHTS for Zika virus inhibitors (AID 1347164);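 note: fluorescence from protease cleavage of Ac-LKRR-rhodamine 110 substrate; potency is the fitted concentration of half-maximal effect; nearly all actives have a fitted effect of over 65% in size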
Method in brief: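 Fluorescence read at ex 485 nm/em 538 nm, 25 min after adding 10 microM Ac-LKRR-Rd substrate at room temperature in the dark; signal normalized to no-enzyme and no-inhibitor controls. Enzyme final 5, 30 or 60 nM; compounds, ~15 min preincubation.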

| Structure (SMILES) | Potency [1] | Potency [2] | outcome [3] | Potency [4] | Potency [5] | Potency [6] | Potency [7] | Potency [8] | activity, negative = inhibition [9] | Potency [10] | Potency [11] |
| --- | --- | --- | --- | --- | --- | --- | --- | --- | --- | --- | --- |
| CCSC(=N)N | inactive | inactive | inactive | inactive | inactive | inactive | inactive | inactive | -5.42% |  |  |
| CCCCCCC(=O)OC1CC(C)(C)NC(C)(C)C1 | inactive | inactive | inactive | inactive | inactive | inactive | inactive | inactive | -0.896% |  |  |
| CN1CC(O)C(O)C(O)C1CO (stereo not drawn) | inactive | inactive | inactive | inactive | inactive | inactive | inactive |  | -6.96% |  |  |
| C#CCn1c(=O)c2c(ncn2C)n(C)c1=O | inactive | inactive | inactive | inactive | inactive | inactive | inactive | inactive | -2.26% |  |  |
| N[C@H](C(=O)O)[C@H]1C[C@@H]1C(=O)O | inactive | inactive | inactive | inactive | inactive | inactive | inactive | inactive | -7.37% |  |  |
| COc1ccc(CCN(C)CCc2ccc(OC)c(OC)c2)cc1OC | inactive | inactive | inactive | inactive | inactive | inactive | inactive | inactive | 3.09% |  |  |
| Cn1c(=O)c2[nH]c(C3CCCC3)nc2n(C)c1=O | inactive | inactive | inactive | inactive | inactive | inactive | inactive | inactive |  |  |  |
| COC(=O)C(C)(N)Cc1ccc(O)cc1 (stereo not drawn) | inactive | inactive | inactive | inactive | inactive | inactive | inactive |  | -17.5% |  |  |
| CC[N+](CC)(CC)CC(=O)Nc1c(C)cccc1C | inactive | inactive | inactive | inactive | inactive | inactive | inactive | inactive | -1.53% |  |  |
| C=C(C)C1CC=C(C(=O)O)CC1 (stereo not drawn) | inactive | inactive | inactive | inactive | inactive | inactive | inactive |  | 1.54% |  |  |
| COCc1nc2c([nH]1)c(=O)n(C)c(=O)n2CC(C)C | inactive | inactive | inactive | inactive | inactive | inactive | inactive | inactive | -5.87% |  |  |
| O=C1Nc2ccc(I)cc2/C1=C/c1cc(Br)c(O)c(Br)c1 | inactive | inactive | inactive | 14.7 µM (active) | inactive | 56.2 µM (active) | 5.97 µM (active) | inactive | -25% | 89.1 µM (active) | 2.51 µM (active) |
| CCCN(CCc1ccccc1)C1CCc2c(O)cccc2C1 (stereo not drawn) | inactive | inactive | inactive | inactive | inactive | inactive | inactive | inactive | -0.152% |  |  |
| CCCn1c(=O)c2[nH]c(C3CCCC3)nc2n(CCC)c1=O | inactive | inactive | inactive | inactive | inactive | inactive | inactive | inactive | -5.16% |  |  |
| CCCCCCN(CCCCCC)C(=O)Cc1c(-c2ccc(F)cc2)[nH]c2ccccc12 | inactive | inactive | inactive | inactive | inactive | 79.4 µM (active) | 21.2 µM (active) | inactive |  |  |  |
| C=CCn1c(=O)c2c(nc(-c3ccc(S(=O)(=O)O)cc3)n2C)n(C)c1=O | inactive | inactive | inactive | inactive | inactive | 15.8 µM (active) | 2.99 µM (active) | 5.32 µM (active) | -806% (active) |  |  |
| CC(N)(C(=O)O)c1ccc(C(=O)O)cc1 (stereo not drawn) | inactive | inactive | inactive | inactive | inactive | inactive | inactive | inactive | -6.58% |  |  |
| NC(N)=NC(N)=Nc1cccc(Cl)c1 | inactive | inactive | inactive | inactive | inactive | inactive | inactive | inactive | -3.11% |  |  |
| CC(/C=C/c1cccc(Oc2ccc(F)cc2)c1)N(O)C(N)=O (stereo not drawn) | inactive | inactive | inactive | inactive | inactive | inactive | inactive | inactive |  |  |  |
| CC(C)(C)NCC(O)COc1cccc2[nH]c(=O)[nH]c12 (stereo not drawn) | inactive | inactive | inactive | inactive | inactive | inactive | inactive | inactive | -6.87% |  |  |
| Cc1cc(Cn2cnc3c2C[C@@H](C(=O)O)N(C(=O)C(c2ccccc2)c2ccccc2)C3)ccc1N | inactive | inactive | inactive | inactive | inactive | inactive | inactive |  | 0.747% |  |  |
| N[C@@H](Cc1c[nH]c2ccccc12)C(=O)O | inactive | inactive | inactive | inactive | inactive | inactive | inactive |  | -20.4% |  |  |
| NC1(C(=O)O)CC1 | inactive | inactive | inactive | inactive | inactive | inactive | inactive |  | -7.89% |  |  |
| O=C(O)C1CCCNC1 (stereo not drawn) | inactive | inactive | inactive | inactive | inactive | inactive | inactive |  | -0.313% |  |  |
